Compounds without any hit were thinned out: in the full panel of roughly 83,000, 20% have a hit.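 Cell lines were cultured in 96-well plates, exposed to a single compound concentration, and assessed for percent growth 48 hours later.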 Values without a mark were called inactive. Activity calls are given as the source filed them. How the source made its calls: active means growth percent below 10; inactive means the rest.

Test systems include HCT-15 colon; HT29 colon; SNB-75 CNS; SNB-19 CNS; U251 CNS; PC-3 prostate; SK-MEL-5 melanoma; UACC-62 melanoma; LOX IMVI melanoma; SK-MEL-28 melanoma; SK-MEL-2 melanoma; EKVX NSCLC; SN12C renal; UO-31 renal; TK-10 renal; ACHN renal; CAKI-1 renal; CCRF-CEM leukemia; MOLT-4 leukemia.
Test in all cases: NCI-60 one-dose screen, 48 h (100 = growth as untreated, 0 = no growth, -100 = all killed)
Holding throughout (settings): 10 µM unless noted

Take `O=S(=O)(NCCNc1nccc(-c2c(-c3cccc(O)c3)nc3occn23)n1)c1cccc(F)c1`: the growth with HCT-15 colon is 95.5%; with HT29 colon, 51.2%; in the assay with SNB-75 CNS it was 80.6%; in the assay on SNB-19 CNS it was 102%; in the assay with U251 CNS it was 98.3%; in the assay on PC-3 prostate, 86.8%. For the same compound, the growth with SK-MEL-5 melanoma was 46.4%; in the assay with UACC-62 melanoma it was 14%; in the assay on LOX IMVI melanoma, 64.8%; with SK-MEL-28 melanoma, 50.1%; with SK-MEL-2 melanoma, 61.1%; in the assay on EKVX NSCLC it was 97.1%. The growth in the assay on SN12C renal was 76.6%; in the assay on UO-31 renal, 92.7%; in the assay with TK-10 renal, 136%; with ACHN renal it was 78%; in the assay with CAKI-1 renal, 71.6%; in the assay on CCRF-CEM leukemia, 91.7%. Further, the growth with MOLT-4 leukemia is 93%.

In the case of `CC1(C)c2[nH]c3ccccc3c2C[C@]2(C)[C@H]3C(=O)C=C4[C@@H]5C[C@@](C)(C(N)=O)CC[C@]5(C)CC[C@@]4(C)[C@]3(C)CC[C@@H]12`, the growth in the assay with HCT-15 colon is 65.8%; in the assay with HT29 colon, 56.3%; in the assay with SNB-75 CNS, 89.3%; in the assay on SNB-19 CNS, 78.6%; in the assay with U251 CNS it was 70.4%; with PC-3 prostate, 42.1%. For the same compound, the growth in the assay on SK-MEL-5 melanoma was 72%; with UACC-62 melanoma, 70.6%; with LOX IMVI melanoma, 83%; in the assay on SK-MEL-28 melanoma, 93.3%; with SK-MEL-2 melanoma it was 81.8%; in the assay on EKVX NSCLC, 68.4%. Also, the growth with SN12C renal is 72%; in the assay on UO-31 renal, 42.6%; with TK-10 renal, 70.5%; with ACHN renal, 76.7%; with CAKI-1 renal it was 82.8%; in the assay on CCRF-CEM leukemia it was 66.7%. The growth with MOLT-4 leukemia was 32.6%.

As to `Cc1nnc2c(Cc3ccccc3)nc3ccccc3n12`, the growth in the assay with HCT-15 colon was 106%; in the assay with HT29 colon, 105%; in the assay on SNB-75 CNS, 78.1%; in the assay on SNB-19 CNS, 103%; in the assay with U251 CNS, 101%; in the assay on PC-3 prostate, 104%. For the same compound, the growth is 97.6% in the assay with SK-MEL-5 melanoma; 100% in the assay on UACC-62 melanoma; 92.4% with LOX IMVI melanoma; 103% with SK-MEL-28 melanoma; 110% in the assay with SK-MEL-2 melanoma; 90.9% in the assay on EKVX NSCLC. The growth in the assay on SN12C renal was 99.6%; in the assay on UO-31 renal, 90.8%; with TK-10 renal it was 101%; in the assay on ACHN renal, 100%; in the assay on CAKI-1 renal it was 88.3%; in the assay on CCRF-CEM leukemia, 91.1%. Also, in the assay on MOLT-4 leukemia, the growth is 91.2%.

With `COc1ccccc1/C=C1\Oc2cc(OCCN3CCCC3)ccc2C1=O`, the growth in the assay on HCT-15 colon was 39.4%; in the assay with HT29 colon, 14%; in the assay on SNB-75 CNS, 90.5%; in the assay with SNB-19 CNS, 88.9%; with U251 CNS, 76.1%; in the assay with PC-3 prostate, 83%. The growth was 87.2% in the assay on SK-MEL-5 melanoma; 97.3% in the assay on UACC-62 melanoma; 68.1% with LOX IMVI melanoma; 91.8% in the assay with SK-MEL-28 melanoma; 106% in the assay on SK-MEL-2 melanoma; 85.9% in the assay on EKVX NSCLC. In addition, the growth is 88.8% in the assay on SN12C renal; 66.3% in the assay with UO-31 renal; 97.9% with TK-10 renal; 94.2% with ACHN renal; 94.3% with CAKI-1 renal; 54.7% in the assay on CCRF-CEM leukemia. The growth with MOLT-4 leukemia is 68.7%.

For `O=C1c2ccc3c4c(ccc(c24)C(=O)N1CCCNCc1ccccc1Cl)C(=O)N(CCCNCc1ccccc1Cl)C3=O`, the growth in the assay with HCT-15 colon is -46% (active); in the assay with HT29 colon it was -42.5% (active); in the assay on SNB-75 CNS, -97.9% (active); in the assay with SNB-19 CNS, -76.9% (active); in the assay on U251 CNS it was -52.8% (active); in the assay with PC-3 prostate, -37.7% (active). In addition, the growth with SK-MEL-5 melanoma was -96.6% (active); in the assay on UACC-62 melanoma it was -59.5% (active); in the assay on LOX IMVI melanoma, -53.7% (active); in the assay on SK-MEL-28 melanoma, -92.2% (active); in the assay on SK-MEL-2 melanoma it was -60.6% (active); with EKVX NSCLC it was -46.7% (active). Moreover, the growth was -87.1% (active) in the assay on SN12C renal; -35% (active) in the assay with UO-31 renal; -54.9% (active) in the assay on TK-10 renal; -39.3% (active) in the assay with ACHN renal; -12.6% (active) in the assay with CAKI-1 renal; -15.5% (active) in the assay with CCRF-CEM leukemia. The growth with MOLT-4 leukemia was -24.4% (active).

Take `O=C(C1CCC1)N1N=C(c2ccc(-n3ccc(C(F)(F)F)n3)cc2)CC1c1ccc[nH]1` (configuration not stated): the growth in the assay on HCT-15 colon was 85.6%; in the assay with HT29 colon, 89.8%; in the assay with SNB-75 CNS, 101%; in the assay on SNB-19 CNS, 95.9%; with U251 CNS, 82.2%; in the assay on PC-3 prostate it was 76.5%. Further, the growth was 100% in the assay with SK-MEL-5 melanoma; 90.5% with UACC-62 melanoma; 92.8% in the assay with LOX IMVI melanoma; 104% in the assay with SK-MEL-28 melanoma; 101% in the assay with SK-MEL-2 melanoma; 90.4% with EKVX NSCLC. For the same compound, the growth in the assay on SN12C renal is 98.3%; in the assay with UO-31 renal it was 94.4%; in the assay on TK-10 renal, 89.1%; in the assay with ACHN renal it was 102%; in the assay on CAKI-1 renal, 91.5%; in the assay on CCRF-CEM leukemia, 89.9%. In the assay with MOLT-4 leukemia, the growth is 74.8%.

For the compound `COc1cc2nc(-c3ccc(C(F)(F)F)cc3)cc(OCCCN3CCOCC3)c2cc1OC`, the growth with HCT-15 colon was 7.76% (active); in the assay with HT29 colon, 17.4%; in the assay with SNB-75 CNS, -9.47% (active); in the assay on SNB-19 CNS, 61%; in the assay on U251 CNS, 42.6%; in the assay with PC-3 prostate, 42.1%. Also, the growth with SK-MEL-5 melanoma is -33.1% (active); with UACC-62 melanoma, -26.1% (active); in the assay with LOX IMVI melanoma, -82.1% (active); in the assay with SK-MEL-28 melanoma it was 42.1%; with SK-MEL-2 melanoma, 47.4%; in the assay with EKVX NSCLC it was 61.6%. The growth was 41.3% in the assay with SN12C renal; 33% in the assay on UO-31 renal; 96.6% in the assay with TK-10 renal; 34.3% with ACHN renal; -13.1% (active) in the assay with CAKI-1 renal; 37.5% in the assay on CCRF-CEM leukemia. In addition, the growth in the assay on MOLT-4 leukemia is 44.9%.

Regarding `CCCCCN1C=C/C(=C\C(=O)N(C)c2ccc(OC(F)(F)F)cc2)c2ccccc21`, the growth in the assay on HCT-15 colon was 99.8%; in the assay with HT29 colon it was 81.2%; with SNB-75 CNS it was 104%; with SNB-19 CNS it was 96.9%; in the assay on U251 CNS, 95.4%; in the assay with PC-3 prostate, 93.7%. The growth with SK-MEL-5 melanoma was 96.5%; in the assay with UACC-62 melanoma, 89.3%; in the assay with LOX IMVI melanoma, 101%; in the assay with SK-MEL-28 melanoma, 109%; in the assay on SK-MEL-2 melanoma, 101%; with EKVX NSCLC it was 87.2%. For the same compound, the growth in the assay with SN12C renal is 96%; in the assay on UO-31 renal, 77.4%; in the assay with TK-10 renal, 105%; with ACHN renal, 108%; in the assay on CAKI-1 renal, 89.4%; in the assay on CCRF-CEM leukemia, 104%. In addition, the growth with MOLT-4 leukemia was 95.8%.

For the origin of these results see PubChem BioAssay (NCI).
